Common to all, as to design: species or system human, MV4-11 + K-562 + COLO205 + SK-N-BE2 + OVCAR-8
For one experiment, the system named is PHKG2. To be noted: read-out: apparent Kd; compound concentrations: 100 nM and 1000 nM (sheet 'Samples'), CATDS: 8.5402919050668602E-3; n = 1.
Another experiment concerns RPS6KB1. To be noted: read-out: apparent Kd; compound concentrations: 100 nM and 1000 nM (sheet 'Samples'), CATDS: 7.08215510279748E-2; n = 1.
In the next experiment the test system is NCL. To be noted: read-out: apparent Kd; compound concentrations: 100 nM and 1000 nM (sheet 'Samples'), CATDS: 1.71627638164802E-2; n = 1.
The test system of another experiment is PRKCZ. To be noted: read-out: apparent Kd; compound concentrations: 100 nM and 1000 nM (sheet 'Samples'), CATDS: 1.7514325716089001E-2; n = 1.
In the next experiment the test system is TESK2. To be noted: read-out: apparent Kd; compound concentrations:100 nM and 1000 nM (sheet 'Samples'); n = 1.
The next experiment relates to MAP3K5. To be noted: read-out: apparent Kd; compound concentrations: 100 nM and 1000 nM (sheet 'Samples'), CATDS: 5.5720140806326597E-2; n = 1.
The next experiment deals with NEK1. To be noted: read-out: apparent Kd; compound concentrations: 100 nM and 1000 nM (sheet 'Samples'), CATDS: 0.147931725525974; n = 1.
Another experiment has as its system RAF1. To be noted: read-out: apparent Kd; compound concentrations: 100 nM and 1000 nM (sheet 'Samples'), CATDS: 0.155550656381887; n = 1.
Another experiment has as its system MAPK3. To be noted: read-out: apparent Kd; compound concentrations:100 nM and 1000 nM (sheet 'Samples'); n = 1.
In a further experiment the test system is CLK3. To be noted: read-out: apparent Kd; compound concentrations: 100 nM and 1000 nM (sheet 'Samples'), CATDS: 1.8485003347971998E-2; n = 1.
Another experiment relates to NTRK1. To be noted: read-out: apparent Kd; compound concentrations: 100 nM and 1000 nM (sheet 'Samples'), CATDS: 1.31353956305182E-2; n = 1.
For a further experiment, the system named is RPS6KA1. To be noted: read-out: apparent Kd; compound concentrations: 100 nM and 1000 nM (sheet 'Samples'), CATDS: 1.0541415060752299E-2; n = 1.
The subject of another experiment is PIK3C2B. To be noted: read-out: apparent Kd; compound concentrations: 100 nM and 1000 nM (sheet 'Samples'), CATDS: 3.01337612448444E-2; n = 1.
Another experiment concerns MAP2K3. To be noted: read-out: apparent Kd; compound concentrations:100 nM and 1000 nM (sheet 'Samples'); n = 1.
A further experiment concerns PIK3CB. To be noted: read-out: apparent Kd; compound concentrations:100 nM and 1000 nM (sheet 'Samples'); n = 1.
For another experiment, the system named is SLC25A5. To be noted: read-out: apparent Kd; compound concentrations:100 nM and 1000 nM (sheet 'Samples'); n = 1.
A further experiment relates to NEK9. To be noted: read-out: apparent Kd; compound concentrations: 100 nM and 1000 nM (sheet 'Samples'), CATDS: 2.1458730065113701E-2; n = 1.
The subject of a further experiment is PI4KB. To be noted: read-out: apparent Kd; compound concentrations: 100 nM and 1000 nM (sheet 'Samples'), CATDS: 0.18067625739165599; n = 1.
The test system of another experiment is FES. To be noted: read-out: apparent Kd; compound concentrations: 100 nM and 1000 nM (sheet 'Samples'), CATDS: 3.8230279183827799E-2; n = 1.
The subject of a further experiment is IARS. To be noted: read-out: apparent Kd; compound concentrations: 100 nM and 1000 nM (sheet 'Samples'), CATDS: 0.121118103418118; n = 1.

With `O=C1N=C(NCc2cccs2)SC1Cc1ccc2ncccc2c1` (centres unmarked) [RO4629078-000], the potency estimated from few doses in the experiment with PHKG2 was 1040 nM.
`O=C1N=C(NCCc2ccccc2F)S/C1=C\c1ccc2ncccc2c1` [RO4498483-000]: in the experiment with RPS6KB1, the potency estimated from few doses is 1720 nM.
For the compound `Cl.Cl.Cl.c1ccc(Oc2ccc(Nc3ccnc4cc(-c5ccc(CN6CCNCC6)o5)ccc34)cc2)nc1.c1ccc(Oc2ccc(Nc3ccnc4cc(-c5ccc(CN6CCNCC6)o5)ccc34)cc2)nc1` [GW567142A], the potency estimated from few doses was 1970 nM with NCL and 1820 nM with PRKCZ.
On to `CCn1cc(-c2ccnc3[nH]c(-c4cccc(CN(C)C)c4)cc23)c(-c2ccc(NC(=O)N(C)C)cc2)n1` [GSK1070916], for which, in the experiment on TESK2, the potency estimated from few doses is 1310 nM.
For the compound `CNC1=NC(=O)/C(=C/c2ccc3ncccc3c2)S1` [RO4595949-000], the potency estimated from few doses in the experiment on MAP3K5 is 1240 nM.
With `COc1cc(Nc2nccc(N3CCC(NC(=O)c4cccc(C#N)c4)C3)n2)cc(OC)c1OC` (centres unmarked) [GSK1379751A], in the experiment with NEK1, the potency estimated from few doses was 1860 nM.
Take `CCc1nc(-c2cccc(N(C)S(=O)(=O)c3ccccc3)c2)c(-c2ccnc(Nc3ccc(N4CCN(C(C)=O)CC4)nc3)n2)s1` [GSK1645895A]: the potency estimated from few doses with RAF1 was 1420 nM.
Consider `N#Cc1cccc(Nc2nccc(-c3cnn4ncccc34)n2)c1` [GW778894X], for which the potency estimated from few doses with MAPK3 is 975 nM.
`CNC(=O)c1ccccc1Nc1nc(Nc2cccc(CS(C)(=O)=O)c2)ncc1C.O=CO` [GSK1520489A]: the potency estimated from few doses with CLK3 was 167 nM; in the experiment on NTRK1, 438 nM; in the experiment with RPS6KA1, 1010 nM.
Take `O=S(=O)(CCOCc1ccc(-c2ccc3ncnc(Nc4ccc(OCc5cccc(F)c5)c(Cl)c4)c3c2)o1)c1ccccc1` [GW615311X]: the potency estimated from few doses with PIK3C2B is 1160 nM.
Consider `Nc1nc(N)c2nc(-c3ccccc3)[nH]c2n1` [SKF-12778], for which the values for the potency estimated from few doses with MAP2K3, in the experiment on PIK3CB and with SLC25A5 were 2020 nM, 790 nM and 1960 nM, respectively.
Turning to `CC(C)c1nc(-c2cccc(NS(=O)(=O)c3c(F)cccc3F)c2F)c(-c2ccnc(Nc3ccc(N4CCOCC4)nc3)n2)s1` [GSK2008607A], the potency estimated from few doses in the experiment on NEK9 is 1100 nM.
`CS(=O)(=O)c1ccc(-c2cnc(N)c(C(=O)Nc3ccccc3)n2)cc1` [VE-821]: the potency estimated from few doses in the experiment with PI4KB was 812 nM.
Take `CN1CCN(Cc2ccc(NC(=O)Nc3ccc(N(C)c4ccnc(Nc5ccc(CS(C)(=O)=O)cc5)n4)cc3)cc2)CC1.Cl` [GW827654A]: in the experiment on FES, the potency estimated from few doses is 1230 nM.
In the case of `CS(=O)(=O)c1ccc(-c2nc3n(c2-c2ccncc2)CCC3)cc1` [SKF-105942], the potency estimated from few doses in the experiment on IARS was 1900 nM.

Values taken from publication PMC11062922 (Nature Chemical Biology, 2023).
